# Results reported in PMC7819943, “Rice protein-binding microarrays: a tool to detect cis-acting elements near promoter regions in rice”.
# The full ranking holds about 39,000 sequences; the median of “fluorescence intensity (a.u.)” is about 4,300, and the highest 2% start at about 39,000. Only a selection was taken, and the highest values are over-represented in it overall.
# Target: T1, OsSMF1 (Oryza sativa, UniProt Q6ZLB0 1-436)
# T1 sequence: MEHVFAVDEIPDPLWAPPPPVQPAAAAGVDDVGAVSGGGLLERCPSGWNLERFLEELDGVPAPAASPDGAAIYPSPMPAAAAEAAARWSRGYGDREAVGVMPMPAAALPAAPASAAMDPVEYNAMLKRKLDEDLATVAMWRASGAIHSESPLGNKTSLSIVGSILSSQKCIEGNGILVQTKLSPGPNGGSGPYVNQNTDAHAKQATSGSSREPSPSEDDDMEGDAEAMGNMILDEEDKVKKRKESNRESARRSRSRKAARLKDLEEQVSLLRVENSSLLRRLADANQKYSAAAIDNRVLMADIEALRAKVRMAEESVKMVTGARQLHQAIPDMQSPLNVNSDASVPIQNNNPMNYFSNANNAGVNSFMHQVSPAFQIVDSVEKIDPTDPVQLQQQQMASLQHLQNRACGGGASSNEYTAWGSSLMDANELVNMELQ
# Experiment: protein-binding microarray (RPBM); PBS, 2% BSA, 51.3 ng/ul salmon testes DNA, 50 uM zinc acetate, 200 nM TF, 25 C, 1 h; high values mean tight binding
# Settings: protein: recombinant; tags: N-terminal polyhistidine and DsRed monomer fusion (pET32a); chain copies: 2; label: CyDye5-dUTP incorporated in the synthesized complementary strand; 3' TTTTT single-stranded linker to array surface; dsDNA, one strand shown
# In short: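 Binding signal is reported as fluorescence intensity per feature (arbitrary units) from an Axon 4000B scanner. Incubation used 200 nM of each Ni–NTA-purified, N-terminally polyhistidine- and DsRed-fused transcription factor from E. coli BL21-CodonPlus on a double-stranded custom Agilent array for 1 h at 25 °C, with 50 µM zinc acetate in the buffer, followed by washing.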
row,Sequence,binding signal
1,CTCCTGCCCACCAATCTTGCGGCGGAAAACAAGGCGTGATCGGAGTCACCTAGTGCAG,4000 fluorescence intensity (a.u.)
2,TCCTTTCGTTATCTGTACGGCAGTGACGTCCACGACTCGACGGAGTCACCTAGTGCAG,4340 fluorescence intensity (a.u.)
3,CTGCGGTTGCATTGCATGGAGATGGACCCTCAACCAGCTACGGAGTCACCTAGTGCAG,3700 fluorescence intensity (a.u.)
4,CATATATGCCCATCACCCCAATAAGAGTTCCGAATTAGATCGGAGTCACCTAGTGCAG,3560 fluorescence intensity (a.u.)
5,AATAGTAGGCTATAAGCCGGCTAAATGCTGAGGTGGAGGACGGAGTCACCTAGTGCAG,5420 fluorescence intensity (a.u.)
6,GGAGGAGGAGGAGGAGGGAGATGGTGGCGAGCTGACTTGGCGGAGTCACCTAGTGCAG,4090 fluorescence intensity (a.u.)
7,CAAGCTCATCAACTTCGTTCGGTCCAAGGTGCGTCAGGGTCGGAGTCACCTAGTGCAG,3180 fluorescence intensity (a.u.)
8,CAACAAGCGGGTGGCTGGAAGGTGTGTGTGTGAGAGAGAGCGGAGTCACCTAGTGCAG,3180 fluorescence intensity (a.u.)
9,GTAAGAATTGGCTGTTAGATTGGCTATAAATGAATTGGAGCGGAGTCACCTAGTGCAG,50800 fluorescence intensity (a.u.)
10,ATTATGTAATGCCTGTTGATGTCAGACCACTCCAAATGCTCGGAGTCACCTAGTGCAG,3480 fluorescence intensity (a.u.)
11,TATGACATCGGCTCAAAGATAAATGATATGTCATCGGCATCGGAGTCACCTAGTGCAG,3540 fluorescence intensity (a.u.)
12,ATAACGGTGCTAATCTACTGGTGACTGTGCCTGGTGGTGGCGGAGTCACCTAGTGCAG,4380 fluorescence intensity (a.u.)
13,AGCCGCGGTCACGCACGCCACGCGTTCGATCGATCGATCACGGAGTCACCTAGTGCAG,4120 fluorescence intensity (a.u.)
14,TTCGACACAGTCATACGTGAGTCGGATGGAGTTAGGTCTGCGGAGTCACCTAGTGCAG,4150 fluorescence intensity (a.u.)
15,TATGTTCATTTCCTTATTTGCCTCTCGTCATGTCTCTTGACGGAGTCACCTAGTGCAG,3420 fluorescence intensity (a.u.)
16,CCACGCGGACACTGACACGTCATCATCGTGTTCGTTTCCTCGGAGTCACCTAGTGCAG,39300 fluorescence intensity (a.u.)
17,AATGGATCTAGACTATATCTATCTAGATTCATTAGTATCACGGAGTCACCTAGTGCAG,45400 fluorescence intensity (a.u.)
18,ATCCACGTGGCAATGTATTAATCCAGTCAGCAACATCTCACGGAGTCACCTAGTGCAG,12400 fluorescence intensity (a.u.)
19,CTGAAATGACCAGAATGCCCCTCCGTCCTACCCCACAATCCGGAGTCACCTAGTGCAG,19900 fluorescence intensity (a.u.)
20,TTTGCATACGTGCATGCTTGATGACGTCATGCTGACGTGGCGGAGTCACCTAGTGCAG,63100 fluorescence intensity (a.u.)
21,AAAGAATGACGATATGATGTGAGAAGTTTGTGAAGACTTGCGGAGTCACCTAGTGCAG,41100 fluorescence intensity (a.u.)

row,Sequence,binding signal
1,GAACGACCCGAACTTATGACTCATTTATGGTTTGTTTCTCCGGAGTCACCTAGTGCAG,8680 fluorescence intensity (a.u.)
2,AAACCCAATCCAGTTAGGAATAGAACATTAGATATCCAACCGGAGTCACCTAGTGCAG,3940 fluorescence intensity (a.u.)
3,CTGAAACCAACATCCAAGTCATCATGTCCAAGATGTCTCCCGGAGTCACCTAGTGCAG,6640 fluorescence intensity (a.u.)
4,TTAGTGAACGGTGCAACGCGTCAAGGACGAGTCAACGCGCCGGAGTCACCTAGTGCAG,4850 fluorescence intensity (a.u.)
5,GAAATTTTCAGGGTGTTACATAGATCAACTGAATTCCTTACGGAGTCACCTAGTGCAG,3550 fluorescence intensity (a.u.)
6,TTTCTGCGCTACGTGCTCGCCATGTCGTCCTCGTCACAAACGGAGTCACCTAGTGCAG,5120 fluorescence intensity (a.u.)
7,CTTGTGGCCCATTAATGGCTCGCGTCGGCCTAATTTTGTGCGGAGTCACCTAGTGCAG,4450 fluorescence intensity (a.u.)
8,ATTTACTGCCTATTCGTGAGTTGGTCCTCCTGACTCTGACCGGAGTCACCTAGTGCAG,3750 fluorescence intensity (a.u.)
9,GATACGCGGCGGCTGAGTCAGCGTGGGACCCACGTGGGCCCGGAGTCACCTAGTGCAG,13000 fluorescence intensity (a.u.)
10,CTTCCCGCCGCCGCCACTGCCACGAACAGTTCGCTCACCGCGGAGTCACCTAGTGCAG,3200 fluorescence intensity (a.u.)
11,CAATCTGTCATCTCTTTACCAGTCTCATTGACATGTGGGCCGGAGTCACCTAGTGCAG,3270 fluorescence intensity (a.u.)
12,CTGTGTGAACAACAAATCAATGGCCACGTCATATATGTACCGGAGTCACCTAGTGCAG,16800 fluorescence intensity (a.u.)
13,TTTCAGAGTTTGAAGTTGGAAATCAACCTTGTTGTTCTCTCGGAGTCACCTAGTGCAG,63100 fluorescence intensity (a.u.)
14,GGCCTTGCCACGAGCCCACGAGAGGTTTGGTTGATGGGCCCGGAGTCACCTAGTGCAG,46500 fluorescence intensity (a.u.)
15,TTGTCGTCCACGCCGCCATCTCCTTGGTCATCCGCAACAACGGAGTCACCTAGTGCAG,3430 fluorescence intensity (a.u.)
16,TACTGCCACGTAGGCGCCACGTCAGCGAAACCGCCCTCCACGGAGTCACCTAGTGCAG,58100 fluorescence intensity (a.u.)
17,CTCCTCCATTGCCAGTTGCTACTCATCCTCATCCTCTCCACGGAGTCACCTAGTGCAG,22600 fluorescence intensity (a.u.)
18,CTACTATACCTCCGTGCGTACCACATACTGTATGTAGACTCGGAGTCACCTAGTGCAG,4130 fluorescence intensity (a.u.)
19,CGTGTCATTGTCCAAAATGTCAAAGAAATATGGAACCGGACGGAGTCACCTAGTGCAG,15200 fluorescence intensity (a.u.)
20,AGCTCACCGCATTGTAAAGGCCCTTACTAATCTTAGCAAGCGGAGTCACCTAGTGCAG,40300 fluorescence intensity (a.u.)
21,CACCCAAGAACCGGTGGTATTCTTTGGACACGAGAACTTTCGGAGTCACCTAGTGCAG,39100 fluorescence intensity (a.u.)
